From PubChem BioAssay
In the library only some 2.9% were active in any assay of this set; here they are far more common.
ADAM17 inh: ADAM17 inhibition, QFRET primary screen. 0.83% of 370,000 active. recombinant ADAM17, EDANS/DABCYL FRET peptide cleavage. AID 720648. P78536. inhibition, % at 6.95 µM;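 active = inhibition above the mean of compounds lying between control limits plus 3 SD, set per campaign, cut at about 8.5% in these data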
ADAM10 inh: inhibitors of human ADAM10; O14672; recombinant ADAM10, EDANS/DABCYL FRET peptide cleavage, 3 h; inhibition, % at 7 µM; 0.62% of 370,000 active; AID 720582;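 active = inhibition above a per-campaign cutoff equal to the mean of compounds falling between control-based bounds plus 3 SD, cut at about 20% in these data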
KLK7 zymogen act: activators of human kallikrein-7 zymogen; P49862; purified proKLK7, EDANS-DABCYL substrate fluorescence; 100% is mature enzyme control, 0% vehicle; activation, % at 7 µM; 0.9% of 370,000 active; AID 652039;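 active = activation above the mean of all tested compounds plus 3 SD, computed per campaign excluding outliers beyond control limits, cut at about 13% in these data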
PLCg1 inh: blocks human PLC-gamma1 enzyme activity. 0.84% of 370,000 active. inhibition, % at 12.2 µM. purified PLC-gamma1, fluorogenic substrate, fluorescence. P19174. AID 720700; in the data active = inhibition above about 9.5%
PLC-beta3 inh: blocks human PLC-beta3 enzyme activity | Q01970 | Purified PLC-beta3, fluorogenic substrate, fluorescence | inhibition, % at 12.2 µM | 0.18% of 370,000 active | AID 720704; in the data active = inhibition above about 11%
ADAM10 counter: counter-screen for ADAM17 exosite inhibitors: inhibitors of human ADAM10. shares compounds with ADAM17 inh. AID 743256. inhibition, % at 6.95 µM. recombinant ADAM10, EDANS/DABCYL FRET peptide cleavage, 3 h. 47% of 2,900 active;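 active = mean inhibition over the triplicate runs exceeds the activity threshold set in the earlier primary screen, cut at about 20% in these data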
ADAM17 confirm: confirmation of inhibitors of human ADAM17; shares compounds with ADAM17 inh; recombinant ADAM17, EDANS/DABCYL QFRET peptide cleavage; inhibition, % at 6.95 µM; 65% of 2,900 active; AID 743257;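 active = mean inhibition across replicates above the hit cutoff set in the primary screen, cut at about 8.5% in these data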
A number is an active result.

For O=C(c1cc(F)c(F)c(F)c1F)N1CCN(C(=O)C2CCCO2)CC1 (stereo unspecified) the results were ADAM17 inh 8.7, ADAM10 inh inactive, KLK7 zymogen act inactive, PLCg1 inh inactive, PLC-beta3 inh inactive, ADAM10 counter inactive and ADAM17 confirm inactive.
COc1cc(COC(=O)Oc2ccc(CNC(C)=O)cc2OC)c([N+](=O)[O-])cc1OC was read as ADAM17 inh 10.0, ADAM10 inh inactive, KLK7 zymogen act inactive, PLCg1 inh inactive, PLC-beta3 inh inactive, ADAM10 counter inactive and ADAM17 confirm inactive.
Screening CCN(CC)CC(O)COC(c1ccccc1)c1ccccc1 (stereo unspecified) returned ADAM17 inh inactive, ADAM10 inh inactive, KLK7 zymogen act inactive, PLCg1 inh inactive and PLC-beta3 inh inactive.
For Cc1ccc(NC(=S)NNc2ccc([N+](=O)[O-])cc2S(=O)(=O)Nc2ccccc2C(=O)O)cc1C the results were ADAM17 inh inactive, ADAM10 inh inactive, KLK7 zymogen act inactive, PLCg1 inh inactive and PLC-beta3 inh inactive.
`Cc1ccc(S(=O)(=O)NCCC(=O)Nc2ccc(Cl)c(Cl)c2)cc1` gave ADAM17 inh 9.2, ADAM10 inh inactive, KLK7 zymogen act inactive, PLCg1 inh inactive, PLC-beta3 inh inactive, ADAM10 counter 25 and ADAM17 confirm 15.
Screening O=C(OCc1cn(Cc2ccc(C(F)(F)F)cc2)nn1)N1CCCC1 returned ADAM17 inh inactive, ADAM10 inh inactive, KLK7 zymogen act inactive, PLCg1 inh inactive and PLC-beta3 inh inactive.
Screening O=C(Nc1ccc(Br)cc1)c1ccc(F)c(S(=O)(=O)NCc2cccs2)c1 returned ADAM17 inh 9.3, ADAM10 inh 20, KLK7 zymogen act inactive, PLCg1 inh inactive, PLC-beta3 inh inactive, ADAM10 counter 25 and ADAM17 confirm 16.
Screening COc1ccc(N=C2c3ccccc3-c3ccc([N+](=O)[O-])cc32)cc1 returned ADAM17 inh inactive, ADAM10 inh inactive, KLK7 zymogen act inactive, PLCg1 inh inactive and PLC-beta3 inh inactive.
Screening O=C(Cc1noc2ccccc12)Nc1ccc(Cl)cc1 returned ADAM17 inh inactive, ADAM10 inh inactive, KLK7 zymogen act inactive, PLCg1 inh inactive and PLC-beta3 inh inactive.
COc1ccc(C2c3c(-c4ccccc4O)n[nH]c3C(=O)N2CCc2ccc(OC)c(OC)c2)cc1 (stereo unspecified) was read as ADAM17 inh 11.8, ADAM10 inh 23.9, KLK7 zymogen act inactive, PLCg1 inh inactive, PLC-beta3 inh inactive, ADAM10 counter 22.8 and ADAM17 confirm 14.5.
For Cc1cc(NC(=O)CSc2nc3ccccc3c(=O)n2CCCC(=O)NCc2ccccc2)n[nH]1 the results were ADAM17 inh inactive, ADAM10 inh inactive, KLK7 zymogen act inactive, PLCg1 inh inactive and PLC-beta3 inh inactive.
`O=C(Nc1cccc(Cl)c1)c1ccc(F)c(S(=O)(=O)NCc2ccc3c(c2)OCO3)c1` gave ADAM17 inh 8.7, ADAM10 inh inactive, KLK7 zymogen act inactive, PLCg1 inh inactive, PLC-beta3 inh inactive, ADAM10 counter 24 and ADAM17 confirm 13.
`Cc1ccc(C(=O)Nc2ccc(S(=O)(=O)NCc3ccco3)cc2)cc1` gave ADAM17 inh inactive, ADAM10 inh inactive, KLK7 zymogen act inactive, PLCg1 inh inactive and PLC-beta3 inh inactive.
Screening C[C@H](NC(=O)c1nc[nH]c1C(=O)N[C@@H](C)c1ccccc1)C(=O)OC(C)(C)C returned ADAM17 inh inactive, ADAM10 inh inactive, KLK7 zymogen act inactive, PLCg1 inh inactive and PLC-beta3 inh inactive.
For O=C(Nc1ccc2c(c1)OCO2)c1cc2n(n1)C(C(F)(F)F)CC(c1ccccc1)N2 (stereo unspecified) the results were ADAM17 inh inactive, ADAM10 inh inactive, KLK7 zymogen act inactive, PLCg1 inh inactive and PLC-beta3 inh inactive.
`Nc1nc(Cl)cc(N2CCOCC2)n1` gave ADAM17 inh inactive, ADAM10 inh inactive, KLK7 zymogen act inactive, PLCg1 inh inactive and PLC-beta3 inh inactive.
COc1cccc(N2CCN(C3OC(=O)c4ccccc43)CC2)c1 (stereo unspecified) was read as ADAM17 inh inactive, ADAM10 inh inactive, KLK7 zymogen act inactive, PLCg1 inh inactive and PLC-beta3 inh inactive.
Screening COC(=O)[C@@H]1C[C@H]2CC[C@H](O)C[C@H]2N1Cc1ccccc1OC(=O)c1cccs1 returned ADAM17 inh 10.9, ADAM10 inh inactive, KLK7 zymogen act inactive, PLCg1 inh inactive, PLC-beta3 inh inactive, ADAM10 counter inactive and ADAM17 confirm inactive.
O=S(=O)(Nc1ccc(-c2csc(-c3ccccc3)n2)cc1)c1ccc(F)cc1 was read as ADAM17 inh 11.3, ADAM10 inh inactive, KLK7 zymogen act inactive, PLCg1 inh inactive, PLC-beta3 inh inactive, ADAM10 counter 20.4 and ADAM17 confirm 18.7.
N#CCC(CNc1ncc(C(F)(F)F)cc1Cl)OC(=O)c1ccc(Cl)cc1Cl (stereo unspecified) was read as ADAM17 inh 9.6, ADAM10 inh inactive, KLK7 zymogen act inactive, PLCg1 inh inactive, PLC-beta3 inh inactive, ADAM10 counter 40.6 and ADAM17 confirm 19.0.
N#Cc1c(NC(=O)COC(=O)C2CC3C=CC2C3)oc(-c2ccccc2)c1-c1ccccc1 (stereo unspecified) was read as ADAM17 inh 8.9, ADAM10 inh inactive, KLK7 zymogen act inactive, PLCg1 inh inactive, PLC-beta3 inh inactive, ADAM10 counter inactive and ADAM17 confirm inactive.
Screening COc1ccccc1N=Nc1nc(-c2ccccc2)c(-c2ccccc2)[nH]1 returned ADAM17 inh 12, ADAM10 inh inactive, KLK7 zymogen act inactive, PLCg1 inh inactive, PLC-beta3 inh inactive, ADAM10 counter inactive and ADAM17 confirm 10.
CCOc1ccc(CCN2C(=S)N([C@@H](Cc3ccc(O)cc3)CN3CCCC3CN3C(=S)NC[C@@H]3Cc3ccc(O)cc3)C[C@@H]2CC(C)C)cc1 (stereo partly specified) was read as ADAM17 inh 8.9, ADAM10 inh inactive, KLK7 zymogen act inactive, PLCg1 inh inactive, PLC-beta3 inh inactive, ADAM10 counter 26 and ADAM17 confirm 16.
C=CC[C@@H](CC(=O)NCCO)C(=O)N[C@H](COC(=O)[C@@H](CC=C)Cc1ccc(F)cc1)Cc1c[nH]c2ccccc12 was read as ADAM17 inh inactive, ADAM10 inh inactive, KLK7 zymogen act inactive, PLCg1 inh inactive and PLC-beta3 inh inactive.
`COC(=O)c1ccc(-c2sc3nc(N4CCOCC4)c4c(c3c2N)CCCC4)o1` gave ADAM17 inh inactive, ADAM10 inh inactive, KLK7 zymogen act inactive, PLCg1 inh inactive and PLC-beta3 inh inactive.
Screening COC(=O)C1CCN(c2ccc([N+](=O)[O-])cc2)CC1 returned ADAM17 inh 10.1, ADAM10 inh inactive, KLK7 zymogen act inactive, PLCg1 inh inactive, PLC-beta3 inh inactive, ADAM10 counter inactive and ADAM17 confirm inactive.
